Screens as filed in PubChem BioAssay.
TDP1 block = blocks human tyrosyl-DNA phosphodiesterase 1; Q9NUW8; recombinant TDP1, AlphaScreen DNA substrate cleavage; Potency, µM (top dose mostly 130 µM), usual class: inhibitors; 0.28% of 350,000 active; note: nearly all actives have a fitted effect of over 40% in size
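Steps: enzyme plus compound, 15 min RT; add biotin/phosphotyrosine-FITC oligonucleotide (15 nM final), react 5 min; add donor/acceptor beads (10 ug/ml final), 10 min; read AlphaScreen. Tdp1 at 1 nM final.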
TDP1 cell CPT = growth inhibition of DT40 Tdp1-/-;hTDP1 cells with camptothecin (screen for TDP1 inhibitors). AID 686979. chicken DT40 Tdp1-/-;hTDP1 cells + 20 nM CPT, ATP luminescence, 48 h. 12% of 420,000 active. Potency, µM (highest dose often 46.2 µM), hits mostly inhibitors; note: nearly all actives have a fitted effect of over 55% in size
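Cell growth measured by CellTiter-Glo luminescence after a minimum 48 h, 37 C compound exposure with 20 nM CPT in Tdp1-knockout DT40 cells stably expressing hTDP1, seeded 400/well; qHTS titration format.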
RORgamma inh = ROR gamma (mouse) transcription inhibition; P51450; Drosophila S2 Gal4-RORgamma UAS-luciferase reporter, 20 h; Potency, µM (series often up to 53.6 µM), most hits filed as inhibitors; 5.4% of 310,000 active; note: nearly all actives have a fitted effect of over 60% in size
Target sequence (P51450 whole entry, looked up, the tested form may be a part): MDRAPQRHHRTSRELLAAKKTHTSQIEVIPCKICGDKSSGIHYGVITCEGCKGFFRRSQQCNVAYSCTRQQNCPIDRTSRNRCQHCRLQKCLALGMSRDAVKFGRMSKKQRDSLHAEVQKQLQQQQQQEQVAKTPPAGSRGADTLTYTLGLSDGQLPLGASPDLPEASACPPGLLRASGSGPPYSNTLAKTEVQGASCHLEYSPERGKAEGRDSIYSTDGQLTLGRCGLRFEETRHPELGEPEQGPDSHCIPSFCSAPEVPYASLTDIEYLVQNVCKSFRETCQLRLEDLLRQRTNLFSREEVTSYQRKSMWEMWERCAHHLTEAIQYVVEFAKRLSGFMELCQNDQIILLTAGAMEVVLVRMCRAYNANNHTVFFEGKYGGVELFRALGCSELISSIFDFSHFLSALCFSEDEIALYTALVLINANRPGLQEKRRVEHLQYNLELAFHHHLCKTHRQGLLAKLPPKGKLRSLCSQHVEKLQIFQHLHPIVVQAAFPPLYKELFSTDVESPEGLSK
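Luminescence from a UAS-regulated Photinus luciferase reporter in stably transfected Drosophila Schneider cells is measured; decreased signal marks ROR gamma inhibition. Fusion expression is induced by 700 uM copper sulfate for 20 hr.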
DT40 TDP1 no CPT = qHTS for Inhibitors of human tyrosyl-DNA phosphodiesterase 1 (TDP1): qHTS in cells in absence of CPT; DT40 Tdp1-/- hTDP1 cells, no CPT, ATP luminescence, 48 h; Potency, µM (highest dose often 46.2 µM), most hits filed as inhibitors; 15% of 420,000 active; AID 686978, 2013; note: nearly all actives have a fitted effect of over 55% in size
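Stably hTDP1-transfected Tdp1-null chicken DT40 cells were treated with library compounds minus camptothecin and grown for at least 48 hr at 37 °C, after which cellular ATP was quantified by luminescence.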
VP16 counter = inhibits Gal4-VP16 luciferase reporter, ROR gamma counter-screen; Drosophila S2 Gal4-VP16 UAS-luciferase, luminescence, 20 h; Potency, µM (titrated, usually from 53.6 µM), usual class: inhibitors; 3.5% of 310,000 active;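 note: Gal4-VP16 expression switched on by copper sulfate through the metallothionein promoter; nearly all actives have a fitted effect of over 50% in size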
Large screens that a line does not name were inactive. An excerpt weighted towards active compounds, which were near 19% of everything screened. Calls come from the whole dose curve; as a rule, active = well fitted curve in the direction sought with a large enough effect; inconclusive = small, poorly fitted or top-dose-only effect, or another doubt; inactive = no such curve, though single readings can be large; an effect the other way counts as inactive or inconclusive.

CC1(C)C2CCC1(CS(=O)(=O)NCc1ccc(C(F)(F)F)cc1)C(=O)C2 (stereo not given)	TDP1 cell CPT inconclusive, DT40 TDP1 no CPT 11.6µM (no result: TDP1 block)
Cc1cc(C)c(C)c(S(=O)(=O)ON2C(=O)c3ccccc3C2=O)c1C	TDP1 cell CPT 2.6µM, RORgamma inh inconclusive, DT40 TDP1 no CPT 2.3µM, VP16 counter 13µM
CCNS(=O)(=O)c1ccc(CCC(=O)O)cc1	none
Cc1cc(Cl)ccc1NC(=O)C1CCCN1S(=O)(=O)c1ccc2c(c1)CCCC(=O)N2 (stereo not given)	TDP1 cell CPT 14.6µM, DT40 TDP1 no CPT 8.2µM (no result: RORgamma inh, VP16 counter)
CN1C(=O)C(C)(C)c2cc(S(=O)(=O)N3CCN(c4ccccc4)CC3)ccc21	TDP1 cell CPT inconclusive, RORgamma inh inconclusive, DT40 TDP1 no CPT inconclusive (no result: TDP1 block)
CCN(CC)c1ccc(NS(=O)(=O)c2cn(C)c(=O)n(C)c2=O)c(C)c1	none (no result: TDP1 block)
Nc1ccc(Nc2nc(-c3ccncc3)cs2)cc1	TDP1 cell CPT inconclusive, RORgamma inh inconclusive, DT40 TDP1 no CPT 18.4µM, VP16 counter inconclusive
CCC(=O)Nc1ccc(C(=O)CSc2nnc(-c3ccc(O)cc3)n2CC2CCCO2)cc1OC (stereo not given)	DT40 TDP1 no CPT inconclusive
Cc1cc(C)c(NS(=O)(=O)c2ccc(-c3cnc(C4CC4)o3)cc2)c(C)c1	TDP1 cell CPT 0.58µM, DT40 TDP1 no CPT 0.018µM (no result: RORgamma inh, VP16 counter)
CC1CCCN(C(=O)CCS(=O)(=O)c2ccc3c(c2)NC(=O)C(C)S3)C1 (stereo not given)	TDP1 cell CPT inconclusive, DT40 TDP1 no CPT inconclusive
CC(=O)N(/N=C/c1cccc(C)c1)c1nc(-c2ccc(Br)cc2)cs1	TDP1 cell CPT 21µM, DT40 TDP1 no CPT inconclusive
CC(C)(C)C1CCc2c(sc(NC(=O)Cn3nnc(-c4ccccc4Cl)n3)c2C#N)C1 (stereo not given)	none (no result: RORgamma inh, VP16 counter)
c1ccc(Nc2nc(-c3ccccc3)c(-c3ccccc3)s2)cc1	TDP1 cell CPT 28.2µM, DT40 TDP1 no CPT inconclusive (no result: TDP1 block, RORgamma inh, VP16 counter)
COc1cccc(N2CCN(C(=O)c3cnc4c(C)cccn4c3=O)CC2)c1	none (no result: RORgamma inh, VP16 counter)
CN(CC(=O)Nc1ccccc1Cl)CC(=O)Nc1ccccc1[N+](=O)[O-]	TDP1 cell CPT inconclusive, DT40 TDP1 no CPT 21µM
O=C(COC(=O)c1cc(-c2cccc(Br)c2)nc2ccccc12)NCC1CCCO1 (stereo not given)	TDP1 cell CPT 0.016µM
COc1ccc(OCC2c3cc(OC)c(OC)cc3CCN2C(=O)COc2ccc(Cl)cc2Cl)cc1 (stereo not given)	TDP1 cell CPT inconclusive, DT40 TDP1 no CPT 16µM (no result: RORgamma inh, VP16 counter)
COc1ccc(NC(=O)NCCC2=CCCCC2)cc1	none
O=C(CCc1ccccc1)NNC(=S)NCCc1ccccc1	TDP1 cell CPT inconclusive, RORgamma inh 7.9µM, VP16 counter inconclusive
Cc1ccsc1/C=C(\C#N)C(=O)Nc1c(C)n(C)n(-c2ccccc2)c1=O	none
COc1ccc(OCCNC(=O)C(c2ccccc2)c2ccccc2)cc1	DT40 TDP1 no CPT inconclusive
CN(C)C(=O)c1ccc(NC(=O)CSc2nc3ccccc3[nH]2)cc1	none
CC(=O)[C@@H]1[C@H]2[C@H](C(=O)[C@H]3OC[C@@H]2O3)[C@H]2C=Cc3ccccc3N21	TDP1 cell CPT inconclusive, RORgamma inh inconclusive, DT40 TDP1 no CPT 21µM, VP16 counter inconclusive (no result: TDP1 block)
O=C(CSc1nc2ccccc2[nH]1)NC1CCCC1	TDP1 block 44.7µM
Cc1ccc(NC(=O)C(=O)NCCN2CCN(Cc3ccc([N+](=O)[O-])cc3)CC2)cc1	DT40 TDP1 no CPT inconclusive
CCC(=O)NC(=S)Nc1ccc(NC(=O)c2ccc(OC)cc2)cc1	none
O=C1C2C3C=CC(C3)C2C(=O)N1CCN1CCN(S(=O)(=O)/C=C/c2ccccc2)CC1 (stereo not given)	none
CCCn1c(C)cc(C(=O)CN2C(=O)NC3(CCCCCC3)C2=O)c1C	TDP1 cell CPT 10µM, DT40 TDP1 no CPT 6.5µM (no result: TDP1 block, RORgamma inh, VP16 counter)
CCOc1ccccc1NC(=O)c1ccc2c(=O)n3c(nc2c1)CCCCC3	TDP1 cell CPT 16µM, DT40 TDP1 no CPT inconclusive
CCN(CC)C(=O)Cn1c(=O)n(CCCCCC(=O)Nc2ccccc2)c(=O)c2sccc21	TDP1 cell CPT inconclusive, RORgamma inh inconclusive, DT40 TDP1 no CPT inconclusive, VP16 counter inconclusive
CNc1ncnc2c1ncn2[C@H]1CN(Cc2cccc3ccccc23)C[C@@H](CO)O1	TDP1 cell CPT 23.1µM, DT40 TDP1 no CPT inconclusive (no result: TDP1 block, RORgamma inh, VP16 counter)
